PRMT1 FP inh: blocks human protein arginine methyltransferase 1 | Q99873 | recombinant PRMT1, activity-based probe fluorescence polarization | inhibition, % at 2.79 µM | 370,000 tested, 1.3% active;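 active means inhibition above about 21% made by adding two undisclosed values, limit read from the data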
MBD2 inh: blocks human MBD2 binding to methylated DNA; 370,000 tested, 0.31% active; inhibition, % at 4.4 µM; Q9UBB5; TR-FRET, MBD2 binding to methylated oligonucleotide; AID 686964; in the data active means inhibition above about 13%
PfM18AAP inh: blocks P. falciparum M18 aspartyl aminopeptidase; recombinant PfM18AAP, H-Glu-NHMec fluorogenic cleavage; inhibition, % at 7.35 µM; 290,000 tested, 1.2% active;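 active means inhibition above the campaign mean inhibition over all tested compounds plus 3 SD, cut at about 28% in these data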
UHRF1 binding: UHRF1 methyl-DNA binding inhibition. AID 687016. 370,000 tested, 0.75% active. inhibition, % at 4.4 µM. Q96T88. UHRF1 binding to methylated oligo, TR-FRET; in the data active means inhibition above about 21%;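 further: UHRF1 SRA domain binding a hemimethylated CpG hairpin DNA probe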
Target sequence (Q96T88 whole entry, looked up, the tested form may be a part): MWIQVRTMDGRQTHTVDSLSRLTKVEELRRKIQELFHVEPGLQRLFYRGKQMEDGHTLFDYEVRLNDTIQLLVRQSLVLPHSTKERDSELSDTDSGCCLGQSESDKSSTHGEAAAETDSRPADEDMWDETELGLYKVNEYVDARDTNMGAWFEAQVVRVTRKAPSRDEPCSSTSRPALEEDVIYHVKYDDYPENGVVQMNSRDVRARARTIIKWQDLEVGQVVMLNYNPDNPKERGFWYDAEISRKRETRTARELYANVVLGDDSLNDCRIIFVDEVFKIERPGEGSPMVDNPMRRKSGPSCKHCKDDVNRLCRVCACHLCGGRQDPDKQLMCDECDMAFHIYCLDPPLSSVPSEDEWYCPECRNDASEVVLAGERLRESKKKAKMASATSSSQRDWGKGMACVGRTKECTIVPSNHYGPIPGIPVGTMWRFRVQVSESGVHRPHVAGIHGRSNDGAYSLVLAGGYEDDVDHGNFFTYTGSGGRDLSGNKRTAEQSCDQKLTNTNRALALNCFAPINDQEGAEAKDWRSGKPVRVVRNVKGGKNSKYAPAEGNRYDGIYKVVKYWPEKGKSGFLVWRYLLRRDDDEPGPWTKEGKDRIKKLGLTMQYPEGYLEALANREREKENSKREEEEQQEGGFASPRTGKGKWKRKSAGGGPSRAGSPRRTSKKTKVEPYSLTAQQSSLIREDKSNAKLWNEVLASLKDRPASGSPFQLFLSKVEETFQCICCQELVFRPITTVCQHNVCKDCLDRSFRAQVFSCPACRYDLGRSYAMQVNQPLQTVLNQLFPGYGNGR
PfGluPho inh: PfG6PD (Plasmodium falciparum) enzyme inhibition. inhibition, % at 20 µM. 350,000 tested, 0.78% active. AID 504690. PfGluPho enzyme, NADPH resazurin-diaphorase fluorescence;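 active means inhibition reaching at least a set limit at 20 µM in the primary screen, cut at about 59% in these data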
Of the large screens only hits and unclear results are named; the others gave an inactive call. The list is not random: actives were taken first. Their share in the collection is about 3.3%.

COc1cc(OC)cc(C(=O)NNc2nc3cc4c(cc3s2)OCO4)c1	PfM18AAP inh 31
O=C(NCCCO)Nc1ccc2nc(-c3ccco3)c(-c3ccco3)nc2c1	none (no result: PRMT1 FP inh, MBD2 inh, UHRF1 binding, PfGluPho inh)
CC1=C(C(=O)O)N2C(=O)C(NC(=O)c3c(F)cccc3F)C2SC1 (stereo not drawn)	none (no result: PfM18AAP inh)
Cc1cccc(NC(=O)CSc2ccc(-c3ccc4c(c3)OCO4)nn2)c1C	UHRF1 binding 27.4
C=CCOc1c(Br)cc(CNc2ccc(NC(=O)CCC)cc2)cc1OCC	none
CCCn1c(SCC(=O)c2cc(C)n(C3CC3)c2C)n[nH]c1=O	UHRF1 binding 25.9 (no result: PfM18AAP inh)
COc1ccc(S(=O)(=O)CC(=O)c2cc3cc(Br)ccc3oc2=O)cc1	PfM18AAP inh 28.8
COc1cccc([C@@H](NC(=O)C(F)(F)F)[C@@H]2CCCC=C2c2ccccc2)c1	none (no result: PfM18AAP inh, PfGluPho inh)
Cc1ccc(C)c(SCC(=O)Nc2oc(C)c3c(C)n[nH]c(=O)c23)c1	PRMT1 FP inh 22.0 (no result: PfM18AAP inh)
Cc1nn(C)cc1-c1n[nH]c(=S)n1-c1ccc(Cl)cc1	PfM18AAP inh 29.8
NC(=O)CSc1cn(Cc2ccc(F)cc2)c2ccccc12	none
COC(=O)c1ccc2nc(-c3ccco3)c(Cc3ccc(OC)cc3C)n2c1	PRMT1 FP inh 21.9 (no result: PfM18AAP inh, PfGluPho inh)
S=C(NC1CCCCC1)N1CCN(Cc2ccccc2Cl)CC1	none
Cc1ccc(Cc2c(-c3ccco3)nc3ccc(C)cn23)cc1	PRMT1 FP inh 21.5, UHRF1 binding 24.3 (no result: PfM18AAP inh, PfGluPho inh)
CC(C)CCNC(=O)C12CN(Cc3ccccc3)CC1C(c1ccc([N+](=O)[O-])cc1)=NO2 (stereo not drawn)	PRMT1 FP inh 22
CCCC[C@@H]1CNC(=O)C(=O)N1CC1CCCCC1	none (no result: PfM18AAP inh, PfGluPho inh)
O=[N+]([O-])c1cccc(N/N=C/c2cccc(O)c2O)c1	PfM18AAP inh 41.5
C[C@H](CO)N1C[C@H](C)[C@@H](CN(C)C(=O)C2CC2)OCc2cn(nn2)CCCC1=O	none (no result: PfM18AAP inh, PfGluPho inh)
O=C(C[C@H]1C(=O)N(C2CCCCC2)C[C@@H]1c1ccccc1)Nc1ccc(Br)cc1	UHRF1 binding 22 (no result: PfM18AAP inh)
CN(Cc1ccco1)c1ncnc2ccc(-c3ccoc3)cc12	UHRF1 binding 22 (no result: PfM18AAP inh)
O=S(=O)(c1ccc(NC(=S)NCCc2ccccc2)cc1)N1CCOCC1	none
O=C(Nc1ccc2nc(-c3ccccc3)[nH]c2c1)c1ccco1	PfGluPho inh 69.5
Nc1[nH]c(C(=O)c2ccc(Br)cc2)c(-c2ccc(Br)cc2)c1C(=O)N1CCCCC1	none (no result: PfM18AAP inh, PfGluPho inh)
CCNC(=O)N(C)[C@H]1C[C@H]2c3[nH]c4c(-c5ccc6c(c5)OCO6)cccc4c3CCN2C(=O)[C@H]1[C@H](C)O	none (no result: PfM18AAP inh, PfGluPho inh)
O=c1c2cc(Br)cc(Br)c2oc2nc3n(c(=O)c12)CCCS3	none (no result: PRMT1 FP inh, MBD2 inh, UHRF1 binding, PfGluPho inh)
O=C(Nc1cccc(C(=O)Nc2cccc(Br)c2)c1)c1ccccc1	none
CCOC(=O)C1=CCN(S(=O)(=O)c2ccc(F)cc2)C1c1ccc(Cl)cc1 (stereo not drawn)	none (no result: PfM18AAP inh, PfGluPho inh)
COc1ccccc1N(CC(=O)NCc1ccco1)S(=O)(=O)c1ccc(C)cc1	PRMT1 FP inh 21, UHRF1 binding 29
Cc1ccc(OCc2ccc(C(=O)Nc3ccc(C(N)=O)cc3)o2)c([N+](=O)[O-])c1	UHRF1 binding 33.7
CCCn1c(SCC(=O)c2cc(C)n(-c3ccc4c(c3)OCO4)c2C)n[nH]c1=O	none
COc1cc(C(=O)OC2CCCCC2=O)cc(OC)c1C (stereo not drawn)	UHRF1 binding 23
CCN(CC)CCn1c2c(c(SCC(=O)Nc3cc(C)on3)nc1=O)CCCC2	none (no result: PfM18AAP inh)
CCCN(CCC)CCCNC(=O)c1cc2c(-c3ccc(OC)c(OC)c3)nn(C)c2s1	UHRF1 binding 23
COC(=O)C1=C(C)NC(=O)/C1=C\N(C)C	PRMT1 FP inh 24.6
S=c1[nH]nc(-c2ccco2)n1/N=C/c1ccc(Cl)cc1Cl	PRMT1 FP inh 22.2
S=C(NC1CCCCC1)N1CCN(Cc2ccccc2)CC1	UHRF1 binding 21.4
CC[C@@]12C(=O)N(c3ccccc3)C(=O)N1[C@H](c1cccc(C)c1)[C@@H]1C(=O)N(Cc3ccccc3)C(=O)[C@@H]12	UHRF1 binding 24.0
COC(=O)c1ccc2nc(C(C)(C)C)c(Cc3ccc(OC)cc3C)n2c1	UHRF1 binding 21.8 (no result: PfM18AAP inh, PfGluPho inh)
O=C1ON=C(c2ccc([N+](=O)[O-])cc2)/C1=C/c1ccccc1O	PfM18AAP inh 29
Cc1ccc(CNC(=O)c2ccc(-n3cccc3)cc2)cc1	UHRF1 binding 35.0
COc1ccc(-c2cc(C(=O)N=Nc3c(O)[nH]c4ccccc34)[nH]n2)cc1	none (no result: PfM18AAP inh, PfGluPho inh)
COc1ccc(N2CCN(C(=O)C3CCN(S(=O)(=O)c4ccc5c(c4)CC(C)N5C(=O)C4CC4)CC3)CC2)cc1 (stereo not drawn)	none (no result: PfM18AAP inh, PfGluPho inh)
CC1CN(C2CCN(S(=O)(=O)c3ccc(F)cc3)CC2)CC(C)O1 (stereo not drawn)	UHRF1 binding 21.1
c1ccc(N2CCN(c3ncccn3)CC2)cc1	none
CC(C)CN(CC(C)C)C(=O)c1cn(C(C)c2ccccc2)nn1 (stereo not drawn)	none (no result: PfM18AAP inh, PfGluPho inh)
Cc1cc(N2CCCC2)nc2ccc(NC(=S)NCCCN3CCC(C)CC3)cc12	UHRF1 binding 21.8
COC(=O)C1CN(Cc2ccc(OC)cc2)CCS(=O)(=O)N1Cc1ccccc1 (stereo not drawn)	none (no result: PfM18AAP inh, PfGluPho inh)
Cc1cccc(C)c1-n1nnnc1C1(C)CCC(=O)N1c1ccc(N2CCOCC2)cc1 (stereo not drawn)	UHRF1 binding 23 (no result: PfM18AAP inh, PfGluPho inh)
C=CCOC(=O)C1=C[C@H](c2csc3ccccc23)C[C@H](OCCCCO)O1	none (no result: PfM18AAP inh)
COC(=O)C(C(=O)OC)[C@H]1C=C[C@@H](C(=O)NS(=O)(=O)c2ccc(C)cc2)N(C(C)=O)C1	none (no result: PfM18AAP inh, PfGluPho inh)
CC(=O)Nc1ccc(NC(=O)c2nc(S(=O)(=O)Cc3cccc(C)c3)ncc2Cl)cc1	PRMT1 FP inh 32
CC(=O)N1CCCN(C(=O)CN2C(=O)CC(C)(C)S(=O)(=O)c3ccccc32)CC1	none (no result: PfM18AAP inh, PfGluPho inh)
O=C(Nc1ccccc1)N1CCCC1	none
CCOc1ccc(NC(=O)c2cccc(NC3=NC4CS(=O)(=O)CC4S3)c2)cc1 (stereo not drawn)	none
CNC(CC(=O)c1ccc([N+](=O)[O-])cc1)C(Cl)(Cl)Cl (stereo not drawn)	PfGluPho inh 70.0 (no result: PRMT1 FP inh, MBD2 inh, UHRF1 binding)
Cc1ccc(C2C(C#N)=C(N)SC(N)=C2C#N)cc1	PfM18AAP inh 42
[O-][n+]1ccccc1C(O)CSc1ccccc1 (stereo not drawn)	none (no result: PfM18AAP inh, PfGluPho inh)
CCCN1C(=O)COc2ccc(C(=O)c3ccccc3C(=O)O)cc21	none
Cc1nnc(SCC(C)C)[nH]c1=O	UHRF1 binding 21.6
CC(C)N(Cc1ccccc1)C(=O)CCS(=O)(=O)c1ccc2c(c1)oc(=O)n2C	PRMT1 FP inh 21.5
COc1cccc(C(=O)NNC2=CC(=O)CC(C)(C)C2)c1	PfM18AAP inh 30.9
CN[C@H]1C[C@@H](c2ccccc2Br)N(C(C)=O)C[C@H]1CO	none (no result: PfM18AAP inh, PfGluPho inh)
S=C(Nc1ccc(Cl)cc1)NN1CCOCC1	UHRF1 binding 30.4
CC1(C)CC(=O)C=C(NNC(=O)c2cccnc2)C1	none

High-throughput results from PubChem.
